# Test results from the supplement of paper PMC12808144.
# Unmarked numbers belong to inactive results.
# How the values were obtained:
# Mel-DCC-11 = assay: cell viability relative to DMSO control (fraction of DMSO control); higher = less cytotoxic, active = 0.5 or less; settings: 1 µM; 120 h
# In short: (§1)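 A library of 315 approved anti-cancer drugs (TargetMol) was acoustically pre-spotted into 384-well plates and tested at 1 µM in duplicate for 120 h. Cells were added in 40 µl per well: NHEM-hTERT immortalized melanocytes at 2500/well, and patient-derived Mel-DCC-11 and its resistant subline Mel-DCC-11-R at 1500/well. The subline was tested both alone and with 8 µM of its selecting drug. Viability was read by ATPlite 1step luminescence, normalised to DMSO controls and averaged over duplicates.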
# NHEM-hTERT = assay: as above; settings: 1 µM; 120 h
# In short: as §1
# Mel-DCC-11-R = assay: cell viability relative to DMSO control (fraction of DMSO control); higher = less cytotoxic, active = 0.8 or less; settings: 1 µM, 120 h
# In short: as §1
SMILES,cell viability (Mel-DCC-11),cell viability (NHEM-hTERT),cell viability (Mel-DCC-11-R; vemurafenib co-treatment 0 µM),cell viability (Mel-DCC-11-R; vemurafenib co-treatment 8 µM)
Nc1nc(=O)c2c(CCc3ccc(C(=O)N[C@@H](CCC(=O)O)C(=O)O)cc3)c[nH]c2[nH]1 [Pemetrexed acid],0.933,1.19,1.22,0.964
CS(=O)(=O)CCNCc1ccc(-c2ccc3ncnc(Nc4ccc(OCc5cccc(F)c5)c(Cl)c4)c3c2)o1.Cc1ccc(S(=O)(=O)O)cc1.Cc1ccc(S(=O)(=O)O)cc1.O [Lapatinib ditosylate monohydrate],1.13,1.05,1.14,0.823
Cl.N=C1CCCN1Cc1[nH]c(=O)[nH]c(=O)c1Cl.O=c1[nH]c(=O)n([C@H]2C[C@H](O)[C@@H](CO)O2)cc1C(F)(F)F.O=c1[nH]c(=O)n([C@H]2C[C@H](O)[C@@H](CO)O2)cc1C(F)(F)F,1.27,0.967,1.23,1.1
CN(C)CCOc1ccc(/C(=C(/CCCl)c2ccccc2)c2ccccc2)cc1.O=C(O)CC(O)(CC(=O)O)C(=O)O [Toremifene citrate],–,0.992,–,–
CN(N=O)C(=O)N[C@@H]1[C@@H](O)[C@H](O)[C@@H](CO)O[C@@H]1O [Streptozocin],–,1.11,–,–
COc1cc2c(cc1O)CC[C@@H]1[C@@H]2CC[C@]2(C)[C@@H](O)CC[C@@H]12 [2-Methoxyestradiol],0.961,0.87,1.29,0.985
Cc1ccc(NC(=O)C2(c3ccc4c(c3)OC(F)(F)O4)CC2)nc1-c1cccc(C(=O)O)c1 [Lumacaftor],1.12,0.997,0.946,1.04
C[C@@H](CN1CC(=O)NC(=O)C1)N1CC(=O)NC(=O)C1.Cl [Dexrazoxane HCl],–,1.2,–,–
Nc1nc(F)nc2c1ncn2[C@@H]1O[C@H](COP(=O)(O)O)[C@@H](O)[C@@H]1O [Fludarabine Phosphate],–,1.2,–,–
COc1cccc2c1C(=O)c1c(O)c3c(c(O)c1C2=O)C[C@@](O)(C(=O)CO)C[C@@H]3O[C@H]1C[C@H](N)[C@H](O)[C@H](C)O1.Cl [Doxorubicin hydrochloride],0.133 (active),0.454 (active),0.166 (active),0.171 (active)
CC1(C)CCC(CN2CCN(c3ccc(C(=O)NS(=O)(=O)c4ccc(NCC5CCOCC5)c([N+](=O)[O-])c4)c(Oc4cnc5[nH]ccc5c4)c3)CC2)=C(c2ccc(Cl)cc2)C1,1.42,0.502,1.04,1.23
CC(O)(P(=O)([O-])O)P(=O)([O-])O.[Na+].[Na+] [Sodium etidronate],0.955,0.984,0.787 (active),0.91
Nc1c2ccccc2nc2ccccc12 [Aminacrine],1.43,0.915,1.26,1.2
COC(=O)C1=C(C)NC(C)=C(C(=O)OC)C1c1ccccc1[N+](=O)[O-] [Nifedipine],1.07,1.03,1.1,1.18
COc1cccc2c1C(=O)c1c(O)c3c(c(O)c1C2=O)C[C@@](O)(C(=O)CO)C[C@@H]3O[C@H]1C[C@H](N)[C@H](O[C@H]2CCCCO2)[C@H](C)O1 [Pirarubicin],0.0404 (active),0.839,0.233 (active),0.0504 (active)
CCCS(=O)(=O)Nc1ccc(F)c(C(=O)c2c[nH]c3ncc(-c4ccc(Cl)cc4)cc23)c1F [Vemurafenib],–,0.746,–,–
CS(=O)(=O)CCNCc1ccc(-c2ccc3ncnc(Nc4ccc(OCc5cccc(F)c5)c(Cl)c4)c3c2)o1.Cc1ccc(S(=O)(=O)O)cc1.Cc1ccc(S(=O)(=O)O)cc1 [Lapatinib Ditosylate],–,1.13,–,–
CC=Cc1ccc(OC)cc1 (stereo in doubt) [cis-Anethol],1.19,0.759,1.26,0.591 (active)
Cc1c(C)c2c(c(C)c1O)CCC(C)(COc1ccc(CC3SC(=O)NC3=O)cc1)O2 (stereo not given) [Troglitazone],1.31,1.05,1.01,1.12
Oc1c(I)cc(Cl)c2cccnc12 [Clioquinol],0.864,0.798,0.866,0.847
Nc1ncn([C@H]2C[C@H](O)[C@@H](CO)O2)c(=O)n1 [Decitabine],2.02,0.907,1.31,0.968
CCCCCCCCCCCCCCCC(=O)OC/C=C(C)/C=C/C=C(C)/C=C/C1=C(C)CCCC1(C)C [Retinol palmitate],0.752,0.993,1.02,0.978
CC[C@@H]1C(=O)N(C)c2cnc(Nc3ccc(C(=O)N[C@H]4CC[C@H](N5CCN(CC6CC6)CC5)CC4)cc3OC)nc2N1C(C)C [Volasertib],–,0.872,–,–

SMILES,cell viability (Mel-DCC-11),cell viability (NHEM-hTERT),cell viability (Mel-DCC-11-R; vemurafenib co-treatment 0 µM),cell viability (Mel-DCC-11-R; vemurafenib co-treatment 8 µM)
O=C1CCC(N2C(=O)c3ccccc3C2=O)C(=O)N1 (stereo not given) [Thalidomide],1.2,1.1,0.897,0.589 (active)
COc1ccc(C[C@H](N)C(=O)N[C@H]2[C@@H](O)[C@H](n3cnc4c(N(C)C)ncnc43)O[C@@H]2CO)cc1.Cl.Cl [Puromycin dihydrochloride],0.246 (active),0.467 (active),0.309 (active),0.58 (active)
Nc1nc2[nH]nnc2c(=O)[nH]1 [8-Azaguanine],1.68,1.08,1.42,1.05
CC(C)=CCC/C(C)=C/CC/C(C)=C/CC/C(C)=C/CC1=C(C)C(=O)c2ccccc2C1=O [Menatetrenone],1.25,1.02,1.11,1.18
Nc1ncn([C@@H]2O[C@H](CO)[C@@H](O)[C@H]2O)c(=O)n1 [Mylosar],–,0.874,–,–
C=C(c1ccc(C(=O)O)cc1)c1cc2c(cc1C)C(C)(C)CCC2(C)C [Bexarotene],1.77,1.2,1.07,1.59
CCCCCCNC(=O)n1cc(F)c(=O)[nH]c1=O [Carmofur],–,1.17,1.12,1.06
Nc1nc(F)nc2c1ncn2[C@@H]1O[C@H](CO)[C@@H](O)[C@@H]1O [Fludarabine],–,0.934,1.2,0.977
Cc1ccc(NC(=O)c2ccc(CN3CCN(C)CC3)cc2)cc1Nc1nc(-c2cccnc2)cs1 [Masitinib],–,0.801,1.1,0.944
C#C[C@]1(O)CC[C@H]2[C@@H]3CCc4cc(OC5CCCC5)ccc4[C@H]3CC[C@@]21C [Quinestrol],–,0.894,0.953,1
Cl.Cl.O=C1c2c(O)ccc(O)c2C(=O)c2c(NCCNCCO)ccc(NCCNCCO)c21 [Mitoxantrone hydrochloride],–,0.797,–,–
CC(=O)O.CC(C)C[C@H](NC(=O)[C@@H](COC(C)(C)C)NC(=O)[C@H](Cc1ccc(O)cc1)NC(=O)[C@H](CO)NC(=O)[C@H](Cc1c[nH]c2ccccc12)NC(=O)[C@H](Cc1cnc[nH]1)NC(=O)[C@@H]1CCC(=O)N1)C(=O)N[C@@H](CCCN=C(N)N)C(=O)N1CCC[C@H]1C(=O)NNC(N)=O [Goserelin acetate],–,1.07,–,–
OC[C@H]1O[C@@H](n2cnc3c2NC=NC[C@H]3O)C[C@@H]1O [Pentostatin],–,1.1,–,–
CCc1cn([C@H]2C[C@H](O)[C@@H](CO)O2)c(=O)[nH]c1=O [Edoxudine],–,0.967,–,–
Nc1ccc(F)cc1NC(=O)c1ccc(CNC(=O)/C=C/c2cccnc2)cc1 [Chidamide],–,0.668,1.34,1.16
CC(C)(CO)c1cc2cc(NC(=O)C3(c4ccc5c(c4)OC(F)(F)O5)CC3)c(F)cc2n1C[C@@H](O)CO,–,1.06,1.18,1.07
CN1CCN(c2ccc3nc(-c4c(N)c5c(F)cccc5[nH]c4=O)[nH]c3c2)CC1 [Dovitinib],–,0.972,1.05,1.08
CN(C)CCCN1c2ccccc2Sc2ccc(Cl)cc21.Cl [Chlorpromazine hydrochloride],–,1.06,–,–
S=c1nc[nH]c2nc[nH]c12 [Mercaptopurine],–,1.07,0.876,0.993
Clc1ccc(C(c2ccccc2Cl)C(Cl)Cl)cc1 (stereo not given) [Mitotan],–,0.958,1,0.82
O=NN(CCCl)C(=O)NC1CCCCC1 [Lomustine],–,0.938,0.985,1.11
Cc1cc(Nc2ncc(Cl)c(Nc3ccccc3S(=O)(=O)C(C)C)n2)c(OC(C)C)cc1C1CCNCC1,–,0.88,1.17,0.873
